Measured values from ChEMBL document CHEMBL1961873, “Compounds: GSK PKIS; Assays: Nanosyn kinase panel” (2012).

How the values were obtained:
[1] = target: Serine/threonine-protein kinase MRCK alpha (Homo sapiens) (UniProt Q5VT25); conditions: at 0.1 µM
[2] = target: Serine/threonine-protein kinase MRCK alpha (Homo sapiens) (UniProt Q5VT25); conditions: at 1 µM
[3] = target: Serine/threonine-protein kinase MRCK beta (Homo sapiens) (UniProt Q9Y5S2); conditions: at 0.1 µM
[4] = target: Serine/threonine-protein kinase MRCK beta (Homo sapiens) (UniProt Q9Y5S2); conditions: at 1 µM
[5] = target: Ribosomal protein S6 kinase alpha-5 (Homo sapiens) (UniProt O75582); conditions: at 0.1 µM
[6] = target: Ribosomal protein S6 kinase alpha-5 (Homo sapiens) (UniProt O75582); conditions: at 1 µM
[7] = target: Ribosomal protein S6 kinase alpha-4 (Homo sapiens) (UniProt O75676); conditions: at 0.1 µM
[8] = target: Ribosomal protein S6 kinase alpha-4 (Homo sapiens) (UniProt O75676); conditions: at 1 µM
[9] = target: Ribosomal protein S6 kinase beta-1 (Homo sapiens) (UniProt P23443); conditions: at 0.1 µM
[10] = target: Ribosomal protein S6 kinase beta-1 (Homo sapiens) (UniProt P23443); conditions: at 1 µM
[11] = target: T1, 3-phosphoinositide-dependent protein kinase 1 (Homo sapiens) (UniProt O15530); conditions: at 0.1 µM;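 note: values are mean inhibition of PDK1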
T1 sequence (whole entry): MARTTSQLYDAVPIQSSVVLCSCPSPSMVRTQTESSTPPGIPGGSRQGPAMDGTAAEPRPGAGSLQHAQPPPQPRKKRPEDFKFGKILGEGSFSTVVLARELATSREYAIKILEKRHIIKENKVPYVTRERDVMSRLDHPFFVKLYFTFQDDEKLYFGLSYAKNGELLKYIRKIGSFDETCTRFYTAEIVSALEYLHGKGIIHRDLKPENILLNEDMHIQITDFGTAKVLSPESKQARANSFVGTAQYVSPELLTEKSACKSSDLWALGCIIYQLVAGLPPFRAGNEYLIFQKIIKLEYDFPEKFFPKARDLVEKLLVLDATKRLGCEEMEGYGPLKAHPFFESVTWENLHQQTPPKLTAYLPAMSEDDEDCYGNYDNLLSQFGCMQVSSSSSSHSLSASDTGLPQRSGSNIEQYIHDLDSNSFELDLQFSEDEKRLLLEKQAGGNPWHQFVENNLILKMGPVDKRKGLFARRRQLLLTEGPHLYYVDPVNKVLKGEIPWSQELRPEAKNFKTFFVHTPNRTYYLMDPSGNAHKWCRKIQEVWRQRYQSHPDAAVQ

[12] = target: cAMP-dependent protein kinase catalytic subunit alpha (Homo sapiens) (UniProt P17612); conditions: at 0.1 µM
[13] = target: cAMP-dependent protein kinase catalytic subunit alpha (Homo sapiens) (UniProt P17612); conditions: at 1 µM
[14] = target: Protein kinase C alpha type (Homo sapiens) (UniProt P17252); conditions: at 0.1 µM
[15] = target: Protein kinase C alpha type (Homo sapiens) (UniProt P17252); conditions: at 1 µM
[16] = target: Protein kinase C beta type (Homo sapiens) (UniProt P05771); conditions: at 0.1 µM
[17] = target: Protein kinase C beta type (Homo sapiens) (UniProt P05771); conditions: at 1 µM
[18] = target: Protein kinase C eta type (Homo sapiens) (UniProt P24723); conditions: at 0.1 µM
[19] = target: Protein kinase C eta type (Homo sapiens) (UniProt P24723); conditions: at 1 µM
[20] = target: Protein kinase C gamma type (Homo sapiens) (UniProt P05129); conditions: at 0.1 µM;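 note: values are mean percent inhibition of PKC gamma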

Serine/threonine-protein kinase MRCK alpha (Homo sapiens), sequence (Q5VT25 whole entry): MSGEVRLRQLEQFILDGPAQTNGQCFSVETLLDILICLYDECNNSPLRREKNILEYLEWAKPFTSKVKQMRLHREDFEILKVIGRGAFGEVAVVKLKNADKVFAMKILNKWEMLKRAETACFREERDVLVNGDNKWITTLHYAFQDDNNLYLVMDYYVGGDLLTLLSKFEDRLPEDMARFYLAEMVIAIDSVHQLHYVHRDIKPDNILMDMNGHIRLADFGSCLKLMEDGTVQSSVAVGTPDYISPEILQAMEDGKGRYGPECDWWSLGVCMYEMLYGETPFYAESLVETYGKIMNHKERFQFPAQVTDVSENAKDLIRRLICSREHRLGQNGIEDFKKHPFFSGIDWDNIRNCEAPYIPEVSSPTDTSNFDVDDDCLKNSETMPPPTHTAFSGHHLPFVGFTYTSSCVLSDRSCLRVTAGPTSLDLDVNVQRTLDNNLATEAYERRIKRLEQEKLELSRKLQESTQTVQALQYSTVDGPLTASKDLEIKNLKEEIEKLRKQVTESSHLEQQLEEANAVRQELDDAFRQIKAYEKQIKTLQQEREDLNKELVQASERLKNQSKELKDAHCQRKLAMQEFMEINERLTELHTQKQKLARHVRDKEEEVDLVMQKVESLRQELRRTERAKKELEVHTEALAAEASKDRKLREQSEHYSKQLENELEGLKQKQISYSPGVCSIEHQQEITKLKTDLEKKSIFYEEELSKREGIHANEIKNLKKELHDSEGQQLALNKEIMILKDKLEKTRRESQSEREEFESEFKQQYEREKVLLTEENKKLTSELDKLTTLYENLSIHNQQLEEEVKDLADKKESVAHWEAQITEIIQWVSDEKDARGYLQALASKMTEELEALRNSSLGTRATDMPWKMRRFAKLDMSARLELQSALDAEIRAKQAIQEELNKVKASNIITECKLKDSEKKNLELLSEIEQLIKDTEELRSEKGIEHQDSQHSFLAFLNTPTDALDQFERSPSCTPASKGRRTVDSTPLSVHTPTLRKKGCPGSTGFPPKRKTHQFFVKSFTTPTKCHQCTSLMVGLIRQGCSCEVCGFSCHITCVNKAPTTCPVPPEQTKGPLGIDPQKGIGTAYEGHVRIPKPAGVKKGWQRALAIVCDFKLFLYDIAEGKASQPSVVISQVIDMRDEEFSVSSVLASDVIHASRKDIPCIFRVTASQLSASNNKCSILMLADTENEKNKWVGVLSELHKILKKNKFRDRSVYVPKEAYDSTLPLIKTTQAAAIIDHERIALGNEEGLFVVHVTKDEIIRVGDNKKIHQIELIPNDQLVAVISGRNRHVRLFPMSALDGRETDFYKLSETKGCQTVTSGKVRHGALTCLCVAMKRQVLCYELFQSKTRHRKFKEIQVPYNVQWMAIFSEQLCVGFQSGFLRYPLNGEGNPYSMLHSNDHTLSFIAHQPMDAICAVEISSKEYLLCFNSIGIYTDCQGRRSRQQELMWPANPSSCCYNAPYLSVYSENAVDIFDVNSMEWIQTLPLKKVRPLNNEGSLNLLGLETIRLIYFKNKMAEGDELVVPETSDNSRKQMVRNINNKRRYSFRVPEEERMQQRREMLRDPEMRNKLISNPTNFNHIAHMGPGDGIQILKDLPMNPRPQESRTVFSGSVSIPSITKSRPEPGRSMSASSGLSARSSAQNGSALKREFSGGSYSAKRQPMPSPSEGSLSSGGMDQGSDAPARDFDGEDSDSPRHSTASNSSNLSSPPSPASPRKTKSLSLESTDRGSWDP
Ribosomal protein S6 kinase alpha-5 (Homo sapiens), sequence (O75582 whole entry, looked up): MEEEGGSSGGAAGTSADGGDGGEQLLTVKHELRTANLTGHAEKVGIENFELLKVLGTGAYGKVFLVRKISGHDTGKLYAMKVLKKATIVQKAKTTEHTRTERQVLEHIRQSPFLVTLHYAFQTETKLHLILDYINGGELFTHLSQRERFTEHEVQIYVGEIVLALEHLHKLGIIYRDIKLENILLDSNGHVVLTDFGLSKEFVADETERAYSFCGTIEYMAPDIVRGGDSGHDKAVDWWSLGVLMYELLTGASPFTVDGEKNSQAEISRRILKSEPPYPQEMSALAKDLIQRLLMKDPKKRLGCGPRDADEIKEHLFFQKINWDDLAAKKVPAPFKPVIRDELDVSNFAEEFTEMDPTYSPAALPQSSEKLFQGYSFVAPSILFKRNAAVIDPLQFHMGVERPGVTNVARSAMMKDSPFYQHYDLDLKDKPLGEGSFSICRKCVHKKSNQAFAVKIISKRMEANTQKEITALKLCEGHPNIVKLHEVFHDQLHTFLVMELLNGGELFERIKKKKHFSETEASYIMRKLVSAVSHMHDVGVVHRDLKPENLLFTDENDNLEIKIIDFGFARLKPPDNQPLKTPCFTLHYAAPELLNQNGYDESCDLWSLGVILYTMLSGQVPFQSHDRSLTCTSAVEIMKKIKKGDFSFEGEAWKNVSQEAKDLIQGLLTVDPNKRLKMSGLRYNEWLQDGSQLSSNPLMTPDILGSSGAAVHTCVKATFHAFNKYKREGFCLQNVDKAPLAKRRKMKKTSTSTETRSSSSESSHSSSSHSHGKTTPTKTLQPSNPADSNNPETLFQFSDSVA
Ribosomal protein S6 kinase beta-1 (Homo sapiens), sequence (P23443 whole entry, looked up): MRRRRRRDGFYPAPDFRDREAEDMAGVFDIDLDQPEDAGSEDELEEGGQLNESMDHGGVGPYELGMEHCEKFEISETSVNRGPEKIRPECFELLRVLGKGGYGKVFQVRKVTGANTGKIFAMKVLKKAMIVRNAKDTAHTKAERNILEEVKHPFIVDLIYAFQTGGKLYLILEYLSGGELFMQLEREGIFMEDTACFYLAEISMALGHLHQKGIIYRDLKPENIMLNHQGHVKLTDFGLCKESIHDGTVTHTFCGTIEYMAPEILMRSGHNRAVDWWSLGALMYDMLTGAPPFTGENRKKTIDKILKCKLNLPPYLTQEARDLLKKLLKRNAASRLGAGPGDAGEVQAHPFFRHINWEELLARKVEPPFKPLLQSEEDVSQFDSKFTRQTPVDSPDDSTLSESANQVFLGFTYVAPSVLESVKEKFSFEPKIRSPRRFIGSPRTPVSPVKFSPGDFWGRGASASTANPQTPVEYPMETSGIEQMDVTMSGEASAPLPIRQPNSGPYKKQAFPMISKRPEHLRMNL
Protein kinase C beta type (Homo sapiens), sequence (P05771 2-671 limits assumed): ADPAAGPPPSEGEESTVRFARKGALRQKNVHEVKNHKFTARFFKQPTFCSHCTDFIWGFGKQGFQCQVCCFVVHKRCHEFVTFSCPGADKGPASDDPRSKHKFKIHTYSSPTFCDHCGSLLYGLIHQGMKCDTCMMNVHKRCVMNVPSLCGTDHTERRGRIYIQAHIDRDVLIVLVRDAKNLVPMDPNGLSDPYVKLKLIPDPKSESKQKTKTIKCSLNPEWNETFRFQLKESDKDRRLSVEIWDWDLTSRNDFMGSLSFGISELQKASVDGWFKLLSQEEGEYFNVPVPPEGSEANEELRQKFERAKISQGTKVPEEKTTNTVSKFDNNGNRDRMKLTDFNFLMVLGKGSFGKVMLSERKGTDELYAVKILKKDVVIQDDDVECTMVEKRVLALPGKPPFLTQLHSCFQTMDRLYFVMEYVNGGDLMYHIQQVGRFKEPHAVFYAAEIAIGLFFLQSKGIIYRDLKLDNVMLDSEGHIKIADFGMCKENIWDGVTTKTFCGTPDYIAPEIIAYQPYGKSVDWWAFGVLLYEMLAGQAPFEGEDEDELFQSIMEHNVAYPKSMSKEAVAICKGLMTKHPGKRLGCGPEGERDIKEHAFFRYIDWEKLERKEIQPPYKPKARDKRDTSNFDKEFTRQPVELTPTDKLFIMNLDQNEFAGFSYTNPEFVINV

SMILES	inhibition [1] [%]	inhibition [2] [%]	inhibition [3] [%]	inhibition [4] [%]	inhibition [5] [%]	inhibition [6] [%]	inhibition [7] [%]	inhibition [8] [%]	inhibition [9] [%]	inhibition [10] [%]	inhibition [11] [%]	inhibition [12] [%]	inhibition [13] [%]	inhibition [14] [%]	inhibition [15] [%]	inhibition [16] [%]	inhibition [17] [%]	inhibition [18] [%]	inhibition [19] [%]	inhibition [20] [%]
CNC(=O)c1cccc(C#Cc2cncnc2Nc2ccc(OCc3cccc(F)c3)c(Cl)c2)c1	-0.5	1.42	-0.81	-3.2	-0.16	-0.2	0.45	1.97	0.88	0.77	1	1.13	0.28	-0.17	0.64	0.07	1.77	1.23	-0.12	0.99
CCc1nn2ncccc2c1-c1ccnc(NC2CC2)n1	3.74	2.27	1.18	2.16	0.41	1.19	1.26	3.44	1.12	2.51	1.73	0.78	1.73	0.35	1.73	1.02	2.65	0.47	0.53	0.95
COc1cccc(-n2ncc3c(N/N=C/c4ccc(F)cc4)ncnc32)c1	-0.63	1.53	-0.45	0.66	4.05	4.15	2.78	4.13	1.73	3.51	0.01	1.66	3.69	0.47	1.43	1.01	0.97	3.28	2.58	0.86
N#Cc1c(NC(=O)c2ccc(F)cc2)sc2c1CCCC2	0.16	-0.05	-0.27	1.57	1.16	2.08	0.1	2.25	-0.29	0.86	0.85	1.5	2.64	0.43	-0.26	-1.4	2.12	3.5	2.09	0.54
COc1ccc2c(-c3ccnc(Nc4cccc(OC(F)(F)F)c4)n3)cnn2n1	-0.42	2.27	0.42	-0.61	4.58	4.54	2.99	7.19	3.11	3.7	1.72	1.61	3.17	1.34	12.7	0.08	3.07	6.47	6.9	5.4
COc1cc2ncn(-c3cc(OCc4ccccc4C(F)(F)F)c(C(=O)N(C)C)s3)c2cc1OC	0.01	0.75	-1.11	1.24	-0.57	-0.4	0.13	0.89	-0.55	-1.48	1.17	0.88	0.93	-0.03	0.21	0.35	-0.32	1.66	0.73	-1.33
COc1ccc(-c2cc3c(N)ncnc3o2)cc1	1.37	-2.67	1.33	-0.07	-2.51	-3.04	-0.05	-0.35	-0.5	-0.54	-0.95	-0.06	0.18	-0.88	3	-0.74	-2.12	-4.39	-1.49	0.2
COc1ccc2[nH]c3c4[nH]c5ccc(OC)cc5c4c4c(c3c2c1)C(=O)NC4=O	0.84	11.8	-0.86	2.96	18.7	48.4	11.8	45.3	45.6	83.6	29.8	4.03	17.2	4.27	28.7	1.55	8.91	3.82	19.5	4.07
NS(=O)(=O)c1ccc(N/N=C2\C(=O)Nc3ccc4ncccc4c32)cc1	1.68	13.5	0.55	7.07	5.1	14.5	20.4	61.2	2.37	12.1	20.8	1.4	3.13	0.41	3.78	-0.44	-0.03	2.36	3.07	0.51
Fc1ccc(-c2nn3ncccc3c2-c2ccnc(Nc3ccc4c(c3)OCCO4)n2)cc1	1.99	20.4	-0.17	1.27	2.73	2.22	0.67	3.9	1.73	2.69	1.87	2.22	7.13	1.5	15.3	1.43	13.3	2.26	6.09	-1.6
CCNC(=O)O[C@H]1CN[C@H](C#Cc2cc3ncnc(Nc4ccc(OCc5cccc(F)c5)c(Cl)c4)c3s2)C1	0.37	-0.19	1.07	0.37	3.18	2.55	1.61	2.66	1.69	1.78	4.86	1.62	1.22	0.4	1.1	0.61	-2.05	3.54	-2.11	-1.05
FC(F)(F)c1cccc(-c2nn3ncccc3c2-c2ccnc(Nc3ccc4c(c3)OCCO4)n2)c1	0.13	0.81	-0.8	1.29	1.59	1.24	0.3	3.51	1.22	-0.48	0.71	1.01	2.39	0.53	1.32	0.07	-2.34	2.1	1.3	0.03
COc1cc2c(cc1Nc1nc(Nc3ccsc3C(N)=O)c3cc[nH]c3n1)N(C(=O)CN(C)C)CCC2(C)C	2.48	6.74	4.54	14.9	4.6	8.3	5.18	13.8	2.7	4.93	2.56	2.98	8.67	4.21	34.3	2.16	3.73	6.04	9.1	8.05
Fc1cccc(COc2ccc(Nc3ncnc4sc(-c5ccco5)cc34)cc2Cl)c1	-3.73	-2.22	-0.66	-0.82	8.97	7.53	2.45	1.61	1.01	1.47	-0.87	0.8	1.84	1.33	1.21	0.29	-3.68	5.34	4.83	1.52
COC(=O)c1sc(-n2cnc3cc(OC)c(OC)cc32)cc1OCc1ccccc1C(F)(F)F	-0.56	-2.93	-0.49	-0.87	3.01	1.81	0.54	3.06	2.41	7.02	1.42	1.59	0.74	0.62	1.49	-0.94	0.17	2.15	0.99	3.39
